# In PubChem BioAssay (EPA / NIEHS):
# Results filed as inconclusive are left out. The source holds several records for some structures; these can differ, active in one and inactive in another. The source made the active and inactive calls. How the source made its calls: active means hit-call score of the fitted dose curve at least 0.9, where 1 is the maximum; inconclusive means response in the unintended direction; inactive means score below 0.9.
# Target: Estrogen receptor (Homo sapiens) (UniProt P03372)
# Sequence (P03372 whole entry, looked up): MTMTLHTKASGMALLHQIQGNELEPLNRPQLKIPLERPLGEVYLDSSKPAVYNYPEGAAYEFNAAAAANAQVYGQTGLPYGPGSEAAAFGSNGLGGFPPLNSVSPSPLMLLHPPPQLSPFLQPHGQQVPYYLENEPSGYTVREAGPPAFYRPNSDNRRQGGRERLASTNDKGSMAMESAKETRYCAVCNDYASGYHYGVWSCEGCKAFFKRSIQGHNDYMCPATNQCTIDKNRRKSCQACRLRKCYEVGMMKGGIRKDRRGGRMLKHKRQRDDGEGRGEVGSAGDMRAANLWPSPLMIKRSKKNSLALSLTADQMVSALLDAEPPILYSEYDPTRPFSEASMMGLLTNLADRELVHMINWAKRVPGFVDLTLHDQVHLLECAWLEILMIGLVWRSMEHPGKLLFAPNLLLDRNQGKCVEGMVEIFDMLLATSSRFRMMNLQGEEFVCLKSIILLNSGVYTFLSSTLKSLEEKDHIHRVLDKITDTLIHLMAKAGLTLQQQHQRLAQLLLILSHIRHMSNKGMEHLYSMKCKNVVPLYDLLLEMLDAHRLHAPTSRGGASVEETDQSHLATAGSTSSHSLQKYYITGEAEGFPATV
# Assay: CCTE_Deisenroth_AIME_384WELL_LUC_Inactive: CCTE's 384-well Estrogen Receptor Transactivation Assay without AIME metabolic competence (ERTA luciferase; metabolism negative), Deisenroth Lab (AID 2284038);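 further: hits raise estrogen receptor luciferase signal so potencies reflect agonists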
# Method: CCTE_Deisenroth_AIME_384WELL (AIME metabolism assay) is a cell-based, single-readout assay that uses VM7Luc4E2, a human mammary gland/breast cell line, with measurements taken at 24 hour after chemical dosing in a 384-well plate.CCTE_Deisenroth_AIME_384WELL_LUC_Inactive is one of four assay components measured or calculated from the CCTE_Deisenroth_AIME_384WELL assay. It is designed to make measurements of luciferase induction, a form of inducible reporter, as detected with bioluminescence signals by luciferase-coupled ATP quantitation technology.CCTE_Deisenroth_AIME_384WELL_LUC_Inactive is a component of the CCTE_Deisenroth_AIME_384WELL assay that measures the effect of retroftting the VM7Luc ERTA assay with the Alginate Immobolization of Metabolic Enzymes (AIME) metabolism method. AIME is optimized to impart phase I hepatic metabolism using phenobarbital/beta-naphthoflavone induced hepatic S9 from male Sprague Dawley rats. Parent chemicals are incubated for 2 hours in the AIME assay prior to transfer to the VM7Luc ERTA assay plate. […] This endpoint evaluates reporter induction in metabolism negative mode. Using a type of inducible reporter in VM7Luc cells, gain-of-signal activity can be used to understand changes in the reporter gene as they relate to xenobiotic metabolism and the gene ESR1. This assay endpoint, CCTE_Deisenroth_AIME_384WELL_LUC_Inactive, was analyzed in the positive analysis fitting direction relative to 17beta-estradiol as the positive control in the ERTA assay. To generalize the intended target to other relatable targets, this assay endpoint is annotated to the nuclear receptor intended target family, where the subfamily is steroidal.
# The AIME procedure consists of a preparative "pre-stamping" step using a barium chloride/poly-L-lysine (PLL) solution followed by "stamping" the lid in alginate-hepatic S9 (metabolism positive) or alginate-water (metabolism negative) to form microspheres. Once stamping is completed, the AIME lids are placed in duplicate microplates (metabolism positive or negative) containing chemical solutions and incubated for two hours to facilitate metabolic reactions. The conditioned medium, containing parent chemical or metabolites, is then transferred to the cell-based VM7Luc Estrogen Receptor Transactivation Assay (ERTA) for 24 hours. A typical experimental design tests a 10-point concentration series (0.002 - 200 uM) for 8 compounds (96-well format)1 or 32 compounds (384-well format)2 in single technical replicate. AIME assay controls include trans-stilbene (bioactivated control) and ethylparaben (bioinactivated control). ERTA assay plate controls include 17-beta estradiol (positive control) and DMSO (solvent control). Experiments typically comprise a minimum of four experimental replicates (n=4).
SMILES,AC50,outcome
C[C@]12CCC(=O)C=C1CC[C@@H]1[C@@H]2CC[C@@]2(C)[C@H]1CC[C@]2(C)O,1.63 µM (active),–
OCC(O)CO,0.000417 µM (active),inactive
ClC1=C(Cl)[C@]2(Cl)[C@@H]3[C@H]4C[C@H]([C@@H]5O[C@H]45)[C@@H]3[C@@]1(Cl)C2(Cl)Cl,–,inactive
COS(=O)(=O)OC,–,inactive
Sc1ccccc1,–,inactive
CCC(=O)O[C@H]1CC[C@H]2[C@@H]3CCC4=CC(=O)CC[C@]4(C)[C@H]3CC[C@]12C,–,inactive
c1cc2ccc3cccc4ccc(c1)c2c34,–,inactive
Nn1cnnc1,–,inactive
O=C(N[C@H]1CN2CCC1CC2)c1cc2ccoc2cn1,–,inactive
Clc1ccc(C(Cl)(Cl)Cl)cc1,–,inactive
Nc1ccc(-c2ccc(N)cc2)cc1,–,inactive
Cc1ccccc1O,–,inactive
C1CC2OC2CC1C1CO1 (stereo unspecified),–,inactive
COc1ccc(O)c(C(C)(C)C)c1,–,inactive
CCCCCCCCCc1ccc(O)cc1,24.5 µM (active),–
c1ccc(-c2ccccc2)cc1,–,inactive
O=C(O)C(F)(F)C(F)(F)C(F)(F)C(F)(F)C(F)(F)C(F)(F)C(F)(F)C(F)(F)F,–,inactive
C[C@]12CCC(=O)C=C1CC[C@@H]1[C@@H]2CC[C@]2(C)C(=O)CC[C@@H]12,–,inactive
Cc1ccc(O)c(C)c1,–,inactive
O=S(=O)(O)C(F)(F)C(F)(F)C(F)(F)C(F)(F)C(F)(F)C(F)(F)F,–,inactive
Clc1ccc(Cl)cc1,–,inactive
Cc1cc(-c2ccc(N)c(C)c2)ccc1N,15.2 µM (active),–
CN(C)CCO,–,inactive
C=CC(=O)NCNC(=O)C=C,–,inactive
CCCCCCOC(=O)c1ccccc1C(=O)OCCCCCC,–,inactive
CCC(C)(c1ccc(O)cc1)c1ccc(O)cc1,0.206 µM (active),–
Cc1cccc([N+](=O)[O-])c1,–,inactive
Cc1cc2c3c(c1)C(c1ccccc1)=N[C@@H](NC(=O)c1ccncc1)C(=O)N3CC2,–,inactive
CCCN(CCC)N=O,–,inactive
CCOCCOC(C)=O,–,inactive
